Test results reported in PubChem BioAssay (NCATS).
Inconclusive results are not listed. Values without a mark were called inactive. Activity calls are given as the source filed them. Calls come from the whole dose curve; as a rule, active = well fitted inhibition curve with a large enough effect; inconclusive = small, poorly fitted or top-dose-only effect; inactive = no such curve, though single readings can be large or run the other way.

tested on: Zika virus NS2B-NS3 protease (linked construct); experiment: Primary screen NINDS Rhodamine qHTS for Zika virus inhibitors (AID 1347160); details: purified NS2B-NS3 protease, Rhodamine110 substrate fluorescence; series mostly up to 57.1 µM; activity change, negative = inhibition: at the top concentration; note: nearly all actives have a fitted effect of over 55% in size
Outline: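 Enzyme (25 nM, linked NS2B-NS3) was preincubated 15 min with compound in 10 mM Tris-HCl pH 8.0, 0.01% Tween 20. Rhodamine110 substrate (1.5 microM) was then added and fluorescence read at start and after 15 min.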
% is set by controls: 0 for no effect and ±100 for the full control effect.

Structure (SMILES)	activity change, negative = inhibition	outcome
C[C@@H]1CC[C@]2(C(=O)O)CC[C@]3(C(=O)O)C(=CCC4[C@@]5(C)CC[C@H](O[C@@H]6O[C@@H](C)[C@H](O[C@@H]7O[C@H](CO)[C@@H](O)[C@H](O)[C@H]7O)[C@@H](O)[C@H]6O)C(C)(C)C5CC[C@]43C)C2[C@H]1C (stereo partly specified)	14% [at 15.1 µM]	
CCNC(=O)CCC/C=C\C[C@@H]1[C@@H](/C=C/C(O)CCc2ccccc2)[C@@H](O)C[C@@H]1O (stereo partly specified)	13.3%	
N#CCc1ccc(O)cc1O[C@@H]1O[C@H](CO)[C@@H](O)[C@H](O)[C@H]1O		inactive; activator [at 33.1 µM]
C=CCc1ccc(O[C@@H]2O[C@H](CO[C@@H]3O[C@H](CO)[C@@H](O)[C@H](O)[C@H]3O)[C@@H](O)[C@H](O)[C@H]2O)c(O)c1	22.1% [at 33.1 µM]	
COC(=O)[C@@]1(C)CC[C@]2(C(=O)O[C@@H]3O[C@H](CO)[C@@H](O)[C@H](O)[C@H]3O)CC[C@]3(C)C(=CCC4[C@@]5(C)CC[C@H](O[C@@H]6O[C@H](C(=O)O)[C@@H](O)[C@H](O)[C@H]6O)C(C)(C)C5CC[C@]43C)[C@@H]2C1 (stereo partly specified)	-1.58% [at 15.1 µM]	
COc1c(OC2OC(CO)C(O)C(O)C2O)ccc(O)c1C(=O)OCc1ccccc1O[C@@H]1O[C@H](CO)[C@@H](O)[C@H](O)[C@H]1O (stereo partly specified)	12.1% [at 15.1 µM]	
